For 88 compounds, inhibition results are on record in PubChem BioAssay AID2129 (The Scripps Research Institute Molecular Screening Center, 2009).

In all, about 320,000 compounds went through this assay and about 2,200 (0.69%) were called active. The full list was thinned out, with actives kept by preference. Unmarked numbers belong to inactive results.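 How the source made its calls: active means inhibition above the mean of all tested compounds plus 3 SD, cutoff set per campaign (cut at about 30% in these data); inactive means the rest.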

One may read the inhibition as the drop in the measured response relative to a control, in per cent.

The target of this experiment is Bcl-2-like protein 1 (Homo sapiens) (UniProt Q07817). Briefly: inhibitors of human Bcl-xL, primary screen, biochemical, fluorescence polarization, HTS (AID 2129).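 Further: 0% = DMSO wells and 100% = unlabeled Bim-BH3 peptide competitor; inhibitors lower millipolarization by displacing the labeled peptide.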 Particulars: GST-Bcl-xL / FITC-Bim BH3 peptide fluorescence polarization; at 10.9 µM; active compounds read high. On the technique in general: In fluorescence polarisation assays a small probe gives low polarisation when free and higher when bound to something large.
Sequence of Bcl-2-like protein 1 (Homo sapiens) (Q07817 whole entry, looked up): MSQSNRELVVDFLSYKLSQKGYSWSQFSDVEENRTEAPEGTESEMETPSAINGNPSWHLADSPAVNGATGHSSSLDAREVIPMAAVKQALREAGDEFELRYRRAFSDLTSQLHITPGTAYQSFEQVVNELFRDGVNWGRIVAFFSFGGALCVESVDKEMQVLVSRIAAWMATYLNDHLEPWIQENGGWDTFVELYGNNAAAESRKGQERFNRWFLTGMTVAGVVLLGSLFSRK
On to `N#Cc1c(-c2ccccc2)cc(-c2ccccc2)nc1SCC(=O)O`, for which the inhibition was 6.81%.
Turning to `Cc1cccn2c(=O)c3cc(C#N)c(=NC(=O)c4cccnc4)n(CC4CCCO4)c3nc12` (stereo not drawn), the inhibition was 47.4% (active).
Next, `CCOC(=O)c1ccc(NC(=O)c2c(NCc3ccccc3)[nH]c(=O)[nH]c2=O)cc1`: 2.87%; `O=C(COC(=O)c1cccc(Br)c1)Nc1cccc2c1C(=O)c1ccccc1C2=O`: 13.1%; `CC(C)CN(C(=O)CSc1ncnc2sccc12)C1CCS(=O)(=O)C1` (stereo not drawn): 0.66%.
Under `Cc1ccc(CS(=O)(=O)CCC(=O)NCc2ccc(F)cc2)cc1` stands -0.6%; under `Cc1coc2c(O)cc3c(c12)OC1(N2CCCCC2)C(=O)NCCCC31` (stereo not drawn), 39% (active); under `CC1(C)CCc2nc(SCc3ccccc3)c(C#N)cc2C1`, 4.14%.
For `CCCOCC(O)CC(CC)C(=O)NNC(=S)Nc1ccccc1` (stereo not drawn), the inhibition is 2.96%.
Next, `Fc1ccc(CNc2nc3ccccc3n3nnnc23)cc1`: 49% (active).
Next, `CC(OC(=O)c1ccc2noc(-c3ccccc3)c2c1)C(N)=O` (stereo not drawn): 2.5%.
Under `Cc1cccn2c(=O)c3cc(C(=O)NCC4CCCO4)c(=N)n(Cc4ccc(F)cc4)c3nc12` (stereo not drawn) stands 0.48%; under `CCOC(=O)CNc1nc2ccccc2n2c(C)nnc12`, 4.27%; under `CC[N+](C)(CC)CCC[n+]1c(-c2ccccc2)c2cc(N)ccc2c2ccc(N)cc21`, 123% (active).
For `O=C(Nc1nnc(SCc2ccccc2Cl)s1)c1cccc([N+](=O)[O-])c1`, the inhibition was 9.99%.
Under `CCOC(=O)c1c(N)sc(C(C)=O)c1C` stands 4.34%; under `CC(C)(C)OC(=O)NCCCC1=CC2=CC(=O)C(C)(OC(=O)c3ccco3)C(=O)C2=CO1` (stereo not drawn), 62.9% (active); under `Fc1c(F)c(C(F)(F)F)c(F)c(F)c1N1CCN(c2ccc3nnc(C(F)(F)F)n3n2)CC1`, 3.95%.
Next, `COC(=O)c1ccc(C)c(NC(=O)C2CC(=O)N(C3CCCC(C)C3C)C2)c1` (stereo not drawn): 4.61%.
Next, `CSc1ccc(CN2C(=O)NC3(CCCCCC3)C2=O)cc1`: 0.37%; `CCCC(C)c1nnc(NC(=O)C2CC(=O)N(c3ccc(OCC)cc3)C2)s1` (stereo not drawn): 7.2%.
Regarding `C1=C(N2CCOCC2)/C(=C/c2nc3ccccc3[nH]2)CC1`, the inhibition is 88.2% (active).
Next, `CCCc1c(C)nc2c(Br)cccc2c1Cl`: 2.17%; `CC1=C(C(=O)OCc2ccccc2)C(c2ccco2)n2ncnc2N1` (stereo not drawn): 1.01%.
In the case of `Cc1ccc(C)c(NC(=S)NNC(=S)Nc2ccc(C(C)C)cc2)c1`, the inhibition is 18%.
Next, `C=CCN1C=C2C(=O)C(C)(OC(=O)CCc3ccccc3)C(=O)C=C2C=C1c1ccc(C#N)cc1` (stereo not drawn): 26.4%; `CC1CC(c2ccccc2)n2nc(NC(=O)c3cccs3)nc2N1` (stereo not drawn): 3.43%; `Cc1cc(C)cc(NC(=O)NCc2ccccn2)c1`: 0.71%.
`CCCn1c(C2CCCN2c2nc(-c3ccc(OC)cc3)cs2)nc2ccccc21` (stereo not drawn): the inhibition was 7.05%.
Under `COc1cccc(COc2ccc(N(C)S(=O)(=O)c3ccccc3)cc2)c1` stands -4.97%; under `Cc1ccc(CNC(=O)CC(NC(=O)c2ccccc2)c2ccccc2)cc1` (stereo not drawn), -7.73%; under `CNC(C)C#Cc1ccc2sc3cc(OC)c(OC)cc3c(=O)c2c1` (stereo not drawn), 0.94%.
Next, `Cc1ccc(-n2c(C)cc(/C=C(\C#N)C(=O)NCC3CCCO3)c2C)cc1` (stereo not drawn): -0.52%; `COc1cccc2cc(S(=O)(=O)c3ccc(C)cc3)/c(=N/NS(=O)(=O)c3ccc(C)cc3)oc12`: 5.22%; `COc1cc(CN(C)Cc2nc3cc(C(F)(F)F)ccc3c(=O)[nH]2)ccc1OC(F)F`: -2.06%.
As to `COc1cc(/C=C/C2=CC(C)(C)NC(=S)N2)cc(OC)c1OC`, the inhibition is -3.53%.
Next, `Cc1ccc(S(=O)(=O)C(C#N)c2nc3ccccc3nc2N2CCCC2)cc1C` (stereo not drawn): 87.6% (active); `CC1(OC(=O)C2CCCC2)C(=O)C=C2C=C(c3ccc(C#N)cc3)OC=C2C1=O` (stereo not drawn): 10.6%.
Take `O=C(COC(=O)c1ccccc1C(=O)N1CCN(c2ccccc2)CC1)NCc1ccccc1`: the inhibition is 56.5% (active).
For `COc1ccc(-c2nc(CS(=O)CC(=O)NCc3ccccc3)c(C)o2)cc1OC` (stereo not drawn), the inhibition was 4.97%.
Consider `COc1cccc(Nc2ncccc2C(=O)O)c1`, for which the inhibition was 6.39%.
Next, `NC(=O)c1nsc(C(=O)N(CC(=O)NCc2ccc(F)cc2)Cc2ccco2)c1N`: 1.4%.
On to `Cc1ccc(NC(=O)CSCC(=O)N2CCOCC2)cc1`, for which the inhibition was 1.4%.
Under `CCNC(=O)Nc1ccc(S(=O)(=O)Nc2cnc(C)nc2C)cc1` stands 0.51%; under `COC(=O)CCCC1=CC2=CC(=O)C(C)(OC(=O)c3cccs3)C(=O)C2=CN1c1cccc(C#N)c1` (stereo not drawn), 35.7% (active); under `O=C(c1cccs1)n1nc(NCc2ccccc2)nc1NCc1ccccc1`, -2.31%.
Under `CCC1(C)Cc2c(sc3nc(SC)[nH]c(=O)c23)CO1` (stereo not drawn) stands 0.11%; under `CN(C(=O)COC(=O)c1nc(Cl)ccc1Cl)C1CCS(=O)(=O)C1` (stereo not drawn), -2.39%.
As to `CCOc1ccc(N2C(=O)Nc3ccccc3C2(O)C(=O)NCc2ccco2)cc1` (stereo not drawn), the inhibition is 2.5%.
Next, `O=C(C1CC(=O)N(C2CCCCC2)C1)N1CCN(c2ccccc2)CC1` (stereo not drawn): 3.83%; `CCn1c(SCc2ccccc2)nc2cc(OC)c(OC)cc2c1=O`: 3.12%; `N#Cc1c(N2CCCCC2)nc(N)c2c(N)nc(SCC(=O)O)cc12`: 34.7% (active).
With `COc1ccccc1N1CCN(c2nc(C)cc(=O)[nH]2)CC1`, the inhibition is 1.46%.
Turning to `CCc1cccc(C)c1N1C(=O)CN(Cc2ccccc2)C1=S`, the inhibition is -7.16%.
On to `O=C(NCCc1ccccn1)c1cc(-c2ccc(Cl)cc2)nc2ccccc12`, for which the inhibition was -6.46%.
On to `COc1ccc(CCn2c(=N)c(C(=O)NCC3CCCO3)cc3c(=O)n4cccc(C)c4nc32)cc1OC` (stereo not drawn), for which the inhibition was 1.5%.
Take `CC(C)C1N=C2c3ccccc3N=C(SCC(=O)c3ccc(O)c(O)c3)N2C1=O` (stereo not drawn): the inhibition is 13.5%.
Next, `CCCN1C2=C(C(=O)CCC2)C(c2ccc(O)c(Br)c2)C2=C1CCCC2=O`: 37.8% (active); `CCOc1ccc(C(=O)NC2CCN(C(=O)Nc3ccccc3OC)CC2)cc1`: 1.4%.
Next, `C=CCNc1nnc(C)c2ccccc12`: 1.09%.
Next, `COC(=O)CCCC1=CC2=CC(=O)C(C)(OC(=O)c3cccs3)C(=O)C2=CN1CC(C)C` (stereo not drawn): 8.79%; `COc1ccccc1N1CC(C(=O)NCCN2C(=O)S/C(=C\c3cccnc3)C2=O)CC1=O` (stereo not drawn): 9.93%.
As for `Cc1nn(-c2ccc([N+](=O)[O-])cc2)c(N)c1-c1ccccc1`, the inhibition was -20.3%.
In the case of `COc1ccc(NC(=S)N2N=CCC2c2ccccc2)cc1` (stereo not drawn), the inhibition was 1.8%.
Next, `Cc1ccc(SCC(=O)Nc2nncs2)cc1`: -0.16%; `O=C(Cc1nc2ccccc2[nH]c1=O)c1ccc(Cl)cc1`: 34.1% (active).
Under `CCCCOC(=O)CNc1nnc(SCC(=O)OCC)[nH]c1=O` stands 15.6%; under `O=C(CSC(=S)N1CCCCC1)c1c(F)cccc1F`, 3.52%; under `COc1ccc(Cc2nnc(SCC(=O)c3cccc([N+](=O)[O-])c3)n2C)cc1`, 3.55%.
Next, `O=C(NCc1cc(C(F)(F)F)cc(C(F)(F)F)c1)C1CC(c2cccc(F)c2)=NO1` (stereo not drawn): 1.88%.
With `CCCCCCCC1(C)NC(=O)N(CC(=O)Nc2cc(C)on2)C1=O` (stereo not drawn), the inhibition was 3.89%.
For `O=C(NCc1ccccn1)c1ccc2nc(-c3ccco3)c(-c3ccco3)nc2c1`, the inhibition is 61.7% (active).
In the case of `Cc1ccc2nc(COc3ccc(N(C)S(=O)(=O)c4ccccc4)cc3)cc(=O)n2c1`, the inhibition was 36.5% (active).
Next, `COc1ccc(C2=CC(c3cccc(OC)c3)n3nnnc3N2)cc1` (stereo not drawn): 29.1%; `CCCCC1S/C(=N/N=C/c2cccs2)NC1=O` (stereo not drawn): 8.02%; `CCOC(=O)c1c(C)n(C)c2ccc(OC)c(NC(=O)CN3CCC4(CC3)OCCO4)c12`: -7.5%.
Next, `Cc1cc(S(=O)(=O)c2cc3ccc(O)c(C)c3oc2=O)ccc1F`: 40.6% (active); `CCOC(=O)[C@@H]1[C@H]2COc3cc(OC)ccc3[C@@H]2N2C(=O)N(c3cccc(C)c3)C(=O)[C@@]12C`: 3.42%; `Cc1c(NC(=O)CSc2nnc(-c3cccnc3)n2N)c(=O)n(-c2ccccc2)n1C`: -1.43%.
Next, `CCCn1c(O)c(CN2CCCC(C)C2)c(C)c(C#N)c1=O` (stereo not drawn): 53.4% (active); `Cc1cc(C)c[n+](-c2nc3ccccc3nc2[N-]S(=O)(=O)c2cccs2)c1`: 5.77%; `CC(C)c1ccc(N2CC(C(=O)Nc3nccs3)CC2=O)cc1` (stereo not drawn): -0.59%.
For `CCCn1c(C(C)Nc2nc(-c3ccc(C)cc3)cs2)nc2cc(Cl)c(N3CCCCC3)cc21` (stereo not drawn), the inhibition is 4.98%.
Under `C=CCSc1nnc(N2C(=O)C(O)=C(C(=O)c3ccco3)C2c2ccc(F)cc2)s1` (stereo not drawn) stands 51.8% (active).
As to `CC(C)(C)c1cc2cccnc2n1Cc1cccc(F)c1`, the inhibition was 7.39%.
As to `Cc1ccc([N+](=O)[O-])c(OCCCNCC(C)O)c1` (stereo not drawn), the inhibition was 8.16%.
With `Cc1cc2occ(CC(=O)NNC(=O)c3ccccc3F)c2cc1C`, the inhibition was 0.46%.
Under `CN(C)/C=C1/Nc2ccccc2C1=O` stands 18.7%.
